In PubChem BioAssay (NCI):
This is part of a sample that, as a whole, favours compounds with a hit. Of some 83,000 tested, about 20% had one in any assay.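 Values shown are percent growth following 48 h exposure of cells in 96-well plates to a single concentration of compound; below 10 was considered active.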 Active and inactive are the calls of the source.

What was measured:
Experiment in all cases: NCI-60 one-dose screen, 48 h (100 = growth as untreated, 0 = no growth, -100 = all killed)
Conditions in all cases: 10 µM unless noted
[1] = tested on: T-47D breast
[2] = tested on: BT-549 breast
[3] = tested on: MDA-MB-435 melanoma
[4] = tested on: SW-620 colon
[5] = tested on: MCF7 breast
[6] = tested on: HCT-116 colon
[7] = tested on: HCC-2998 colon
[8] = tested on: KM12 colon

Measured: growth

O=C(COc1cccc(/C=C2\COc3ccccc3C2=O)c1)Nc1nccs1
active: [2] -79.6% | [4] -40.7% | [5] -12.5% | [6] -100% | [7] -85.6%
inactive: [1] 54.7% | [3] 53.5%

COc1ccc(-c2cc(-c3ccc(Nc4ccnc5cc(Cl)ccc45)cc3)nc(N3CCOCC3)n2)cc1
active: [1] -23% | [4] 8.98%
inactive: [2] 45.8% | [3] 10.1% | [5] 22.7% | [6] 52.8% | [7] 98.8%

Nc1nc2ccc3[nH]ncc3c2c2c1CCCC2
active: [2] -9.88% | [3] 6.3% | [4] 1.68% | [5] 7.3% | [6] 1.33% | [7] 9.63%
inactive: [1] 11%

O=C1/C(=C/c2ccccc2)SC(=S)N1CCc1ccc(O)cc1
inactive: [1] 54.3% | [2] 106% | [3] 96.2% | [4] 95.6% | [5] 112% | [6] 95.9% | [7] 107% | [8] 87.8%

Cn1cc(C(=O)c2nc(-c3c[nH]c4ccc(Br)cc34)no2)c2cc(F)ccc21
inactive: [1] 89.7% | [2] 95.7% | [3] 100% | [4] 95.3% | [5] 82.1% | [6] 104% | [7] 97.5%

Cc1[nH]c(-c2cc(N)ccc2Cl)c2c1C(=O)CCCC2
inactive: [1] 19.8% | [2] 49.8% | [3] 15.5% | [4] 64.6% | [5] 12.8% | [6] 29.4% | [7] 33.5%

COc1cccc(-c2nn(C(C)(C)C)cc2-c2ccnc(NCCCNS(=O)(=O)c3ccc(C)cc3)c2)c1
inactive: [1] 98.1% | [2] 101% | [3] 104% | [4] 103% | [5] 102% | [6] 96.7% | [7] 113%

Cn1c(=O)c2c(nc3n(-c4ccc(Cl)cc4Cl)c(Sc4nc(-c5ccccc5)c(C#N)c(=O)[nH]4)cn23)n(C)c1=O
inactive: [1] 11.3% | [2] 72.6% | [3] 69.1% | [4] 30% | [5] 52.1% | [6] 18.6% | [7] 78.3%

Oc1ccc(N=Cc2ccccc2O)cc1
inactive: [1] 89.4% | [2] 78.3% | [3] 110% | [4] 99.1% | [5] 92.8% | [6] 98.8% | [7] 116%

Nc1nc2ncc(CCNc3ccc(C(=O)O)cc3)nc2c(=O)[nH]1
inactive: [1] 115% | [2] 124% | [3] 112% | [4] 110% | [5] 110% | [6] 104% | [7] 117%

Cc1ccc(C2Oc3ccccc3C3CC(c4cccs4)=NN32)cc1 (configuration not stated)
inactive: [1] 94.7% | [2] 86.6% | [3] 103% | [4] 102% | [5] 80.4% | [6] 99.9% | [7] 98.7% | [8] 94.3%

Cc1cc(N2CCCCC2)nc(NC2CCCC(Nc3ccnc4cc(Cl)ccc34)C2)n1 (configuration not stated)
active: [1] -58.5% | [2] -67% | [3] -92% | [4] -66.7% | [5] -50.2% | [6] -86.6% | [7] -62.3%

Nc1ccc(-c2cc3c(NCc4ccccc4)ncnc3s2)cc1
inactive: [1] 52.4% | [2] 78.2% | [3] 93.7% | [4] 105% | [5] 72.5% | [6] 95.6% | [7] 92.6%

Cc1ccc2c(c1)C(=O)/C(=C/c1cccc(OCC(=O)c3ccc(Cl)cc3)c1)CS2
inactive: [1] 84.9% | [2] 101% | [3] 65.3% | [4] 25.1% | [5] 47.4% | [6] 52.9%

O=C1CSC(=S)N1CCc1ccc(O)cc1
inactive: [1] 38.1% | [2] 105% | [3] 65.8% | [4] 53.8% | [5] 37.6% | [6] 71.5% | [7] 102%

CCCCn1c(-c2ccc(C(=O)O/N=C(\N)c3ccc4c(c3)OCO4)cc2)nc(-c2ccccc2)c1-c1ccccc1
inactive: [2] 54.5% | [3] 46.1% | [4] 60.3% | [5] 48.1% | [7] 61.5%
active: [1] 0.0231% | [6] 4.35%

Cn1c(NCCc2ccc(O)c(O)c2)nc2c1c(=O)n(Cc1ccc(Cl)c(Cl)c1)c(=O)n2C
inactive: [1] 58% | [2] 67.1% | [3] 73% | [4] 76.5% | [5] 79% | [6] 64.8% | [7] 90.6%

Clc1ccc2c(NCCNc3nc(N4CCOCC4)nc4ccccc34)ccnc2c1
inactive: [2] 93.5% | [4] 11.2% | [5] 38.8% | [7] 32.3%
active: [1] -15% | [3] -8.79% | [6] -7.53%

NC(=O)c1cc(I)ccc1NC(=O)/C=C/c1ccccc1Cl
active: [3] -31.8% | [5] 7.38%
inactive: [1] 26.6% | [2] 70.1% | [4] 26.9% | [6] 14.5% | [7] 23.4%

Brc1ccc(-c2csc(Nc3ccccn3)n2)cc1
inactive: [1] 53.7% | [2] 112% | [3] 88.5% | [4] 103% | [5] 34.5% | [6] 81.3%
active: [7] -5.04%

CN1CCN(CCCOc2cccc3nc(Nc4cc(Cl)cc(Cl)c4)ccc23)CC1
inactive: [2] 65% | [7] 30.2%
active: [1] -25.3% | [3] -46.5% | [4] -66.6% | [5] -80.3% | [6] -26.6%

CCCCC/C(C=C(C#N)C#N)=C/c1ccccc1
inactive: [1] 76.1% | [2] 69.3% | [3] 27% | [4] 59.2% | [5] 38.5% | [6] 27.7% | [7] 88.3%

O=C(N=Nc1c(O)[nH]c2ccccc12)c1cc(-c2ccccc2)on1
inactive: [1] 97.6% | [2] 109% | [3] 110% | [4] 97.8% | [5] 87.9% | [6] 99.7% | [7] 111%

CC(=O)OC[C@H]1O[C@H](OC(C)=O)[C@H](NC(=O)/C=C/CCl)[C@@H](OC(C)=O)[C@@H]1OC(C)=O
inactive: [1] 69.1% | [2] 85.9% | [3] 80.4% | [4] 26% | [5] 79.3% | [6] 60.4%

CCCCN(CCCC)CCCn1c(-c2ccccc2)ccc1-c1ccccc1
inactive: [1] 67.4% | [2] 74.1% | [3] 85.7% | [4] 65.1% | [5] 58.4% | [6] 34.1% | [7] 59.9%

COc1cc(CNc2oc(-c3ccccc3)c(-c3ccccc3)c2C#N)cc(CN2CCN(C)CC2)c1O
inactive: [1] 74% | [2] 76.4% | [3] 40.5% | [4] 31.8% | [5] 14.9% | [6] 36.7% | [7] 37.4%

CCCN1CCN(c2ccc3nc(-c4ccc5nc(-c6ccc(OCC)cc6)[nH]c5c4)[nH]c3c2)CC1
active: [4] -83.7% | [5] -69.7% | [6] -89.8% | [7] -96.9%
inactive: [1] 47.2% | [2] 71.2% | [3] 27.6% | [8] 42.8%

N#Cc1c(N)n(CCNC(=O)c2ccccc2)c2nc3ccccc3nc12
inactive: [1] 95.4% | [2] 140% | [3] 95.9% | [4] 123% | [5] 109% | [6] 102% | [7] 97.4%

COc1cccc(-c2nc3sccn3c2-c2ccnc(NCCCNS(=O)(=O)c3cccc(Cl)c3)c2)c1
active: [1] -4.56%
inactive: [2] 20.2% | [3] 37.4% | [4] 67.5% | [5] 44.4% | [6] 34% | [7] 81.6%

COc1cc2c(cc1O)CC[C@@H]1[C@@H]2CC[C@]2(C)[C@@H](NCCN(C)C)CC[C@@H]12
active: [1] -64.5% | [2] -84.3% | [3] -78.9% | [4] -80.4% | [5] -75.8% | [6] -90.6%

O=C(C(=O)c1ccc2c(c1)OCO2)c1ccc2c(c1)OCO2
inactive: [1] 113% | [2] 101% | [3] 114% | [4] 90.6% | [5] 102% | [6] 101% | [7] 114%

CC(O)CN1CC(O)=C(c2nc3ccccc3s2)C1=N (configuration not stated)
active: [7] 8.02%
inactive: [1] 104% | [2] 109% | [3] 98.9% | [4] 108% | [5] 96.3% | [6] 109%

COc1ccc2c(c1)c(-c1nonc1-c1cn(C)c3ccccc13)cn2C
inactive: [1] 33.5% | [2] 60.2% | [4] 24.5% | [5] 24% | [6] 26.6% | [7] 45.4% | [8] 25.7%
active: [3] 1.09%

CC(=O)c1cc2c(N)c(C(=O)Nc3cccc4ccccc34)sc2nc1C
active: [3] -34%
inactive: [1] 42.7% | [2] 46.5% | [4] 17.8% | [5] 22.1% | [6] 29.3% | [7] 37.1%

O=C1NC(=S)NC(=O)C1CC(=O)n1c(-c2ccccc2)nc2ccccc21
inactive: [1] 95.3% | [2] 100% | [3] 102% | [4] 98.6% | [5] 80.4% | [6] 104% | [7] 104% | [8] 101%
